Measured values: PubChem BioAssay AID1259313 (Sanford-Burnham Center for Chemical Genomics, 2017)
Out of some 340,000 compounds screened, about 8,500 (2.5%) were called active. This excerpt belongs to a sample that is enriched for actives. Unmarked numbers belong to inactive results.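 Rule for the calls: active = melting temperature shift of at least 10% of the positive control shift, at one fixed dose; inactive = the rest.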

What follows are compounds tested on Glutamate receptor ionotropic, NMDA 3A (GRIN3A) ligand-binding domain (assay: NR3A LBD thermal stabilization by compounds – biophysical, differential scanning fluorimetry, uHTS, primary screen (AID 1259313)). Details: at 25 µM, stronger effect = higher value, 0% = protein alone, 100% = glycine-bound protein.

SMILES	Tm shift relative to glycine control
O=C(COC(=O)c1c2c(nc3ccccc13)/C(=C\c1cccs1)CCC2)Nc1ccccc1Cl	14.6% (active)
Nc1nc(SCc2ccc([N+](=O)[O-])cc2)c2ncn(C3OC(CO)C(O)C3O)c2n1 (stereo not drawn)	1.21%
CC(C)(C)c1ccc(/C=C/C(=O)NCCCn2ccnc2)cc1	-0.74%
COc1ccc(CN2CC(C(=O)NC3CCCCC3)CC2=O)cc1 (stereo not drawn)	2.45%
Cc1ccc(S(=O)(=O)N2[C@@H](c3ccc(Br)cc3)C(C(=O)O)=C[C@H]2CC2CCCC2)cc1	-1.23%
COc1cc(C(=O)Nn2c(O)c(C3=c4ccccc4=NC3=O)sc2=S)ccc1O	11.1% (active)
COc1ccc(C2=NN(c3ccccc3)C(c3cccs3)C2)cc1 (stereo not drawn)	0.58%
COc1ccc(C(=O)Nc2cc(C)ccc2NC(=O)COc2ccccc2)cc1	-0.91%
Cc1cccc(C(=O)Nc2ccccc2C(=O)NCc2cccnc2)c1	-0.85%
C/C(=N\Nc1ccccc1)c1cccs1	1.45%
O=C(N[C@@H](Cc1c[nH]c2ccccc12)C(=O)O)OCC1c2ccccc2-c2ccccc21	19.5% (active)
Cc1ccc(S(=O)(=O)NCC(=O)Nc2ccc3c(c2)OCCO3)cc1	0.9%
COCCn1c(C)cc(C(=O)CSc2nnc(C3CC3)n2C2CC2)c1C	-0.08%
CC(C)CN(C(=O)CN1CCN(S(=O)(=O)c2ccccc2)CC1)c1c(N)n(CC(C)C)c(=O)[nH]c1=O	-2.36%
COc1ccc2[nH]cc(/C=C(/C#N)S(=O)(=O)c3ccccc3)c2c1	13.2% (active)
COc1ccc(NC(=O)C2CCN(S(=O)(=O)c3ccc4[nH]c(=O)oc4c3)CC2)c(OC)c1	-2.13%
COc1cc(OC)cc(C(=O)NCC(=O)N2CCCCCCC2)c1	3.22%
Cc1nc(NNC(=O)c2ccccc2)cc(-c2ccccc2)n1	-0.16%
COc1cccc(NC(=O)CN(C)C(=O)Cc2ccc(Cl)cc2Cl)c1	-0.7%

SMILES	Tm shift relative to glycine control
COc1ccc(CC(=O)Nc2c(C(N)=O)oc3ccccc23)cc1	16.1% (active)
CCC1(CC)NC(=O)N(Cc2nc3ccccc3s2)C1=O	-0.61%
O=C(CCN1CCCCC1)N=Nc1c(O)[nH]c2ccccc12	-1%
CCC(C(=O)OCC(=O)Nc1c(Cl)cc(Cl)cc1Cl)c1ccccc1 (stereo not drawn)	-8.02%
COCCNc1nc(N)c([N+](=O)[O-])c(N2CCCCCC2)n1	0.58%
O=[N+]([O-])c1ccccc1SNc1ccccn1	1.04%
Cc1cc(C)nc(NS(=O)(=O)c2ccc(N/C=C\C(=O)c3cccs3)cc2)n1	-2.02%
COC(=O)C1=C(C)NC2=C(C(=O)c3ccccc32)C1c1ccc(-c2ccc(C(=O)O)cc2)o1 (stereo not drawn)	30% (active)
Cc1cccc(C=CC(=O)c2ccc(Cl)cc2)c1	4.44%
CCCOn1c(-n2nc(C)cc2C)nc2ccccc2c1=O	1.18%
CCOc1ccc2nc(NC(=O)CSc3nc4c(c(=O)n(C)c(=O)n4C)n3CC)sc2c1	1.39%
O=C(CCc1ccc(S(=O)(=O)N2CCOCC2)cc1)OCC(=O)c1ccc(Br)cc1	-0.17%
CC1=C(C(=O)Nc2ccccc2)C(c2cccs2)C(C#N)=C(SCC#N)N1 (stereo not drawn)	-11.3%
CC1Cc2ccccc2N1CC(=O)Nc1ccc2c(c1)OC(F)(F)O2 (stereo not drawn)	-9.28%
O=C(O)c1ccc2c(c1)C(=O)N(NC(=O)c1ccc(O)cc1)C2=O	0.18%
CS(=O)(=O)Nc1cccc(-c2cn3ccccc3n2)c1	-0.95%
O=C(NCCc1c[nH]c2ccccc12)c1cccc(Br)c1	31.4% (active)
CC(C)Nc1nnc(SCC(=O)c2c[nH]c3ccccc23)s1	-3.26%
O=C(NC(=S)Nc1ccc(NC(=O)c2cccs2)cc1)c1ccc([N+](=O)[O-])cc1	24.7% (active)
